# Measurements: PubChem BioAssay AID652105 (National Center for Advancing Translational Sciences (NCATS), 2013)
# About 4,100 (1.2%) of roughly 330,000 compounds were called active. Another 2% or so got no clear call; they are omitted. The list comes from a sample in which actives are over-represented; it also holds similar structures and randomly drawn compounds. Unmarked numbers belong to inactive results. Rule for the calls: active = max response of -50% or lower; inconclusive = between -30% and -50%; inactive = -30% or higher.
# Target: Phosphatidylinositol 5-phosphate 4-kinase type-2 alpha (Homo sapiens) (UniProt P48426)
# Sequence (P48426 whole entry, looked up): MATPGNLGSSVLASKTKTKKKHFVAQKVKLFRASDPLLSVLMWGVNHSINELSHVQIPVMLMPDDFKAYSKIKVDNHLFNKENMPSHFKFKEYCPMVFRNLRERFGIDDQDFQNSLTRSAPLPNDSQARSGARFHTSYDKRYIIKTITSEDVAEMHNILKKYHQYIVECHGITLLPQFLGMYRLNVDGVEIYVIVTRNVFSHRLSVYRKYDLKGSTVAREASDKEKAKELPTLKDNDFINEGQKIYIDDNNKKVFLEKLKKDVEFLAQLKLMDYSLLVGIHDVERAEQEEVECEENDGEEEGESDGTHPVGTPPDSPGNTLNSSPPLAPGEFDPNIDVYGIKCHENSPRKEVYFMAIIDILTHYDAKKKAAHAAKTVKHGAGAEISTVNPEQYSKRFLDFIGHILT
# Experiment: qHTS for Inhibitors of phosphatidylinositol 5-phosphate 4-kinase (PI5P4K); note: value at the top dose of about 77 µM
# Settings: PI5P4Kalpha enzyme, ADP-Glo luminescence, 60 min; hits give low values
# Summary of the method: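 Single end-point luminescence (ADP-Glo) quantified ADP from PI5P4Kalpha turnover; ATP 5 microM final, 1 h at RT, 0.1% CHAPS and 0.28 mM EGTA in HEPES pH 7.4.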
# % is set by controls: 0 for no effect and ±100 for the full control effect.
row,Compound,max response
1,O=C(CNC(=O)c1ccc(Br)o1)Nc1ccccc1,-2.2%
2,COc1ccc(NC(=O)C2Cc3c(-c4ccc5c(c4)OCO5)ccnc3O2)cn1 (configuration not stated),-13.8%
3,COc1ccc(/C=N/NC(=O)c2ccc3c(c2)OCCO3)c(OC)c1,3.95%
4,CCc1c(-c2ccc(F)cc2)ncn1Cc1cccc(-c2ccccc2)c1,-9.99%
5,C[C@H]1CN([C@@H](C)CO)C(=O)CCCn2nncc2CO[C@@H]1CN(C)S(=O)(=O)c1cccc(C#N)c1,8.11%
6,CC(=O)c1cccc(-c2cnc3c(NC=O)cc(-c4cccc(C(=O)N(C)C)c4)cn23)c1,-9.37%
7,Cc1cccc(C)c1Cn1c(C)c(C(=O)NCc2cccc(Cl)c2)sc1=O,9.15%
8,NC(=O)c1c(NC(=O)CSc2nnc(-c3ccco3)n2N)sc2c1CCCC2,-79.7% (active)
9,O=C(Nc1ccc(S(=O)(=O)Nc2nccs2)cc1)c1cc(-c2ccncc2)nc2ccccc12,-67.1% (active)
10,CCN1C(=O)[C@@H]2[C@@H]3CN(S(=O)(=O)c4ccccc4C)[C@@H](c4ccc(Cl)cc4)[C@@H]3C(=O)C[C@@H]2C1=O,-5.23%
11,CC(=O)Oc1ccc(Cn2c(C)c(C(=O)NCc3ccc(C#N)cc3)sc2=O)cc1,2.41%
12,C=CCn1cnc2scc(-c3ccccc3)c2c1=O,-1.04%
13,Cn1c(=O)[nH]c(=O)c2c1[nH]c(=S)n2Cc1ccccc1,-85.5% (active)
14,O=C(CSc1nc2ccccc2s1)Nc1ccc(C(=O)O)cc1,-69.8% (active)
15,COc1ccc(S(=O)(=O)c2c[nH]c(=S)[nH]c2=O)cc1Cl,-71.5% (active)
16,COC(=O)c1ccc2nc(-c3cccc(Br)c3)c(Cc3ccccc3C(F)(F)F)n2c1,4.18%
17,Cc1csc(NC(=O)Nc2ccccc2[N+](=O)[O-])n1,3.76%
18,Fc1ccccc1/C=N/n1c(-c2cccnc2)n[nH]c1=S,5.87%
19,C=C(C)C(=O)O[C@H]1C/C(C)=C\C(=O)/C=C(\C)[C@H](O)[C@@H]2OC(=O)C(=C)[C@@H]21,-56.7% (active)
20,CCOC(=O)C1=CC[C@@H](c2ccccc2)N(S(=O)(=O)c2ccc(C)cc2)[C@H]1c1cccc(OC)c1,4.01%
21,CC(C)N=C1CCCC1C(=S)SSC(=S)C1CCCC1=NC(C)C (configuration not stated),-54.3% (active)
22,CCCOc1ccc(F)cc1-c1cc(C(=O)Nc2ccc(F)c(Cl)c2)[nH]n1,-4.85%
23,CC(C)C[C@@H]1Cc2[nH][nH]c(=O)c2[C@H](CCc2ccccc2)O1,19.9%
24,CC(C)C[C@@H](COCc1ccc(Cl)cc1)N1CCN(C(=O)c2ccc(Cl)cc2Cl)CCC1=O,15.2%
25,COc1cc(N2C(=O)CSC2=S)cc(OC)c1OC,0.509%
26,COc1ccc(CNC(=O)c2ccc(-c3cccnc3)c3ccoc23)cc1OC,0.62%

row,Compound,max response
1,CC(C)NC(=O)C1(C)CCCCN1Cc1cccc(C(F)(F)F)c1 (configuration not stated),22.3%
2,Oc1[nH]c2ccccc2c1N=Nc1c(F)c(F)c(F)c(F)c1F,1.14%
3,CC(C)C[C@H]1CNC(=O)C(=O)N1C[C@@H]1CCCN1C[C@H](Cc1ccccc1)N1C[C@H](CC(C)C)N(CC2CCCCCC2)C(=O)C1=O,-0.689%
4,COc1ccc(C2OC(CCc3ccccc3)Cc3[nH]c(=S)[nH]c(=O)c32)cc1 (configuration not stated),-4.14%
5,C#CCN(C[C@@H]1[C@@H](OC(=O)NC2CC2)[C@@H](OC(=O)NC2CC2)Cn2c(=O)ccc(=O)n21)S(=O)(=O)c1ccc(C)cc1,-1.14%
6,CCS(=O)(=O)C1=NSC2=NC(=O)/C(=C\c3ccc(OS(=O)(=O)c4ccccc4)cc3)C(=N)N21,-73.6% (active)
7,O=C(N/N=C/c1ccc([N+](=O)[O-])cc1)c1c[nH]c2ccccc12,1.35%
8,Cc1ccc(C2=N/C(=C\c3ccc(OS(=O)(=O)c4ccc(C)cc4)cc3)C(=O)O2)cc1,-1.18%
9,O=C(Nc1ncc([N+](=O)[O-])s1)C1COc2ccccc2O1 (configuration not stated),-21.4%
10,CCN(CCN(C)C)C(=O)c1ccc2nc(C)c(N(C)C(=O)CCc3ccccc3)n2c1,10.1%
11,CC(=O)c1ccc(S(=O)(=O)N2CCC(Oc3ccc(-n4cnnn4)cc3)CC2)cc1,-1.39%
12,O=C1CCCC(O)=C1N=Nc1ccc(S(=O)(=O)N2CCOCC2)cc1,-20.1%
13,O=[N+]([O-])c1cccc(/C([O-])=C(/C(=S)Nc2ccccc2F)[n+]2ccccc2)c1,-1.12%
14,COc1ccc(S(=O)(=O)N(C)CC(=O)N2CCCC2)cc1Cl,-1.95%
15,O=[N+]([O-])c1ccc(N2CCOCC2)cc1,2.48%
16,CN1OC[C@@H]2CN(C(=O)c3cccc4ccccc34)[C@H](c3ccc(N4CCCCC4)cc3)C[C@@H]21,-0.774%
17,CCCCCCN1CCN(C2CN(Cc3cn(CCCCCC)nn3)S(=O)(=O)C2)CC1 (configuration not stated),-1.03%
18,CCOC(=O)N1CCN(C(=O)C[C@@H]2C[C@@]3(C(=O)OC)CC(C)(C)CC=C3N(Cc3ccco3)C2=O)CC1,-4.8%
19,CC(=O)c1ccc(S(=O)(=O)N2CCN(C(=O)/C=C/c3ccc4ccccc4n3)CC2)cc1,-58.5% (active)
20,Cc1sc2nc(CSCC(=O)Nc3c(Cl)cccc3Cl)[nH]c(=O)c2c1C,1.38%
21,O=C1NC(O)CCN1C1CC(O)C(CO)O1 (configuration not stated),-0.0784%
22,CCOC(=O)[C@]12CCCC=C1N(CCC1=CCCCC1)C(=O)[C@H](CC(=O)N1CCSCC1)C2,-1.78%
23,C[C@@H]1CN([C@@H](C)CO)C(=O)CCCn2nncc2CO[C@@H]1CN(C)S(=O)(=O)c1ccc(-c2ccccc2)cc1,-0.942%
24,COc1cc(/C=C2/C(=O)NN(c3cccc(Cl)c3)C2=O)cc(Br)c1O,-54.1% (active)
25,COc1cccc2c1C(=O)c1c(O)c3c(c(O)c1C2=O)CC(O)(C(C)=NNC(=O)c1ccc(Cl)c(Cl)c1)CC3OC1CC(N)C(O)C(C)O1 (configuration not stated),-61.1% (active)
26,Nc1cccc(-c2cncc(N3CCN(Cc4ccccn4)CC3)n2)c1,-6.48%
